An excerpt weighted towards active compounds, which were near 6.6% of everything screened.
KB-V1 cytotox = KB-V1 MDR subline cytotoxicity. KB-V1 MDR cells viability, CellTiter-Glo, 72 h. Potency, µM (highest dose often 46.1 µM), usual class: cytotoxic. actives 3.4% (n = 400,000). AID 1347076; also: % is scaled to controls: 0 for no effect and ±100 for the full control effect; nearly all actives have a fitted effect of over 60% in size
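KB-V1, DMEM (no phenol red) + 10% FBS; cpd pin-transferred, titration series; 72 h, 37 degrees C; CellTiter-Glo, luminescence. Data normalized, curve-fit.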
HepG2 viability = kills HepG2 cells in TGF-b inhibitor counter-screen; HepG2 CAGA-GFP viability, ATP luminescence, 18 h; Potency, µM (doses to about 46.1 µM), inactives show at the highest dose activity change, negative = cytotoxicity, usual class: cytotoxic; actives 0.76% (n = 410,000)
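CellTiter-Glo luminescence gave cytotoxicity after 18 hours at 37 degrees C. The cells were HepG2 CAGA-GFP in 1% FBS DMEM, stimulated with 500 pg/mL TGF-beta after compound addition. %Activity was normalised to no-cell wells (complete cell-killing) and DMSO (no toxicity), and curves were fitted and classified.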
HT1080-NT tox = kills 2HG-producing HT-1080-NT fibrosarcoma cells | HT-1080-NT fibrosarcoma viability, CellTiter-Glo ATP luminescence, 48 h | Potency, µM (highest dose often 46.1 µM), for inactives: top-dose activity, negative = less viability, hits mostly cytotoxic | actives 1.6% (n = 360,000) | AID 686970;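 also: NT is the 2HG producing partner of a matched IDH1 knockdown line; 0% = DMSO-treated cells and -100% = media-only wells without cells; nearly all actives have a fitted effect of over 55% in size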
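Fibrosarcoma NT cells, 750 per well in 5% FBS RPMI, were exposed to compound for 48 hours. Viability: CellTiter-Glo luminescence.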
TGFb inhibitor = TGF-b pathway inhibition | AID 588855 | actives 1.2% (n = 410,000) | HepG2 CAGA-GFP TGF-b/SMAD3 reporter, GFP fluorescence, 18 h; TGF-beta stimulated, 500 pg/mL final | Potency, µM (titrated, usually from 46.1 µM), for inactives: at the highest dose activity, negative = inhibition, hits mostly inhibitors; also: % is scaled to controls: 0 for no effect and ±100 for the full control effect; nearly all actives have a fitted effect of over 65% in size
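Smad-responsive CAGA-GFP expression was quantified in HEPG2 cells exposed to compounds and 500 pg/mL final TGF-beta for 18 h at 37 degrees C; unstimulated wells defined full inhibition.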
KB-3-1 tox = kills parental KB-3-1 adenocarcinoma cells. KB-3-1 viability, CellTiter-Glo ATP luminescence, 72 h. Potency, µM (top dose mostly 46.1 µM), most hits filed as cytotoxic. actives 1.4% (n = 400,000); also: % is scaled to controls: 0 for no effect and ±100 for the full control effect; nearly all actives have a fitted effect of over 60% in size
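Luminescent ATP read-out (CellTiter-Glo) measures survival of drug-naive KB-3-1 cells after 72 h compound exposure at 37 °C. Titration series was screened from lowest to highest concentration, with DMSO vehicle plates as background controls.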
HT1080 IDH1KD tx = kills HT-1080 cells with IDH1 knockdown; HT-1080 IDH1 knockdown viability, ATP luminescence, 48 h; Potency, µM (titrated, usually from 46.1 µM), for the others: at the highest dose activity, negative = toxicity, usual class: cytotoxic; actives 2% (n = 360,000); AID 686971;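 also: 0% = DMSO wells and -100% = cell-free medium wells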
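Cytotoxicity counter-line: IDH1KD HT-1080, 48 h, CellTiter-Glo. Curves classed by r2, magnitude and activity.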
An asterisk follows results filed as active; i = inactive; u = inconclusive; x = no result shown; [ ] = dose if it differs, or a comment. Calls follow the shape of the dose curve; as a rule, active = well fitted curve in the direction sought with a large enough effect; inconclusive = small, poorly fitted or top-dose-only effect, or another doubt; inactive = no such curve, though single readings can be large; an effect the other way counts as inactive or inconclusive. Potency is read from the fitted curve at half-maximal effect.

SMILES	KB-V1 cytotox	HepG2 viability	HT1080-NT tox	TGFb inhibitor	KB-3-1 tox	HT1080 IDH1KD tx
CCCn1c(C)cc(C(=O)CSc2nc3nc(C)cc(C)n3n2)c1C	6.5µM*	23%	4%	0%	i	2%
CCOC(=O)CCCc1ccc(/C(C)=N/NC(N)=S)cc1	8.2µM*	-7%	16µM*	-1%	u	u
CCOc1cc(CNCCN2CCOCC2)ccc1OCc1ccccc1Cl	i	-20%	u	5%	i	u
CCOc1cc(Br)c(CC(=O)NC2CCCCCC2)cc1OCC	10µM*	-6%	-13%	-12%	i	-13%
CN(C)CC/C=C1\c2ccccc2Sc2cc(F)c(Cl)cc21	u	-42%	26µM*	u	i	12µM*
CSc1ncccc1C(=O)OCC(=O)c1ccc(S(=O)(=O)N2CCCCC2)cc1	23µM*	6%	-3%	-1%	i	-5%
COc1ccc2c(c1)c(C(=O)CN1CCN(Cc3ccccc3)CC1)c(C)n2C	u	15%	-9%	-2%	i	0%
CCn1c(SCc2nc(-c3ccccc3)no2)nnc1-c1cccs1	i	2%	-5%	-1%	i	0%
C=CCOc1ccc2nc(NC(=O)OC)[nH]c2c1	1.2µM*	10%	u	-1%	0.65µM*	1.8µM*
CC(=O)O[C@]1(C(C)=O)CC[C@H]2[C@@H]3C=CC4=CC(=O)C=C[C@]4(C)[C@H]3CC[C@@]21C	13µM*	-18%	-3%	-11%	u	-1%
CN(Cc1ccccc1)C(=O)C1CCN(S(=O)(=O)Cc2ccccc2)CC1	i	-7%	x	-10%	i	x
O=C(NCCCN1CCCC1)c1cc2c(Cl)nc3ccccc3c2s1	u	-24%	u	-16%	u	21µM*
COc1ccc(C(=O)/C=C/Sc2nc3ccccc3o2)cc1	u	18µM*	u	10µM*	u	3.3µM*
O=C1ON=C(c2ccccc2)/C1=C/c1ccc(O)cc1	i	-4%	10%	6%	i	10%
CCC12CN(C(=O)c3ccc(C)cc3)CC(CC)(CN(C(=O)c3ccc(C)cc3)C1)C2=O	5.2µM*	2%	3%	1%	i	5%
CC(=O)C1(O)C(C)CC2C3CC=C4CC(O)CCC4(C)C3CCC21C (stereo not given)	i	11%	3%	9%	i	2%
O=c1c2c(-c3ccc(Cl)cc3)csc2nc2n1CCC2	18µM*	-21%	-5%	-17%	i	-11%
Cc1ccc(NC(=O)c2cc3c([nH]c2=O)CC(C)(C)CC3=O)cc1	i	-46%	x	u	i	x
CCCn1c(=N)n(CC(=O)C(C)(C)C)c2ccccc21	i	0%	-13%	-1%	i	-16%
CC(C)c1nnc(NC(=O)Cc2ccccc2[N+](=O)[O-])s1	23µM*	-21%	-3%	-4%	i	-1%
O=C1c2cccc3cccc(c23)C(=O)N1CC1CCN(S(=O)(=O)c2ccc(F)cc2)CC1	9.2µM*	-30%	u	u	i	10%
Cc1ncc(CO)c(/C=N/NC(=O)c2cc3c(s2)CCCC3)c1O	u	-2%	u	7%	u	2.6µM*
Brc1ccc(-c2nc(-c3ccncc3)no2)cc1	i	5%	12%	0%	i	15%
Cc1ccc(NS(=O)(=O)c2cnc(N)nc2)c(C)c1	x	8%	x	0%	x	x
FC(F)Sc1ccc(NC(=S)NCc2ccccc2)cc1	u	-14%	u	u	i	21µM*
SMILES	KB-V1 cytotox	HepG2 viability	HT1080-NT tox	TGFb inhibitor	KB-3-1 tox	HT1080 IDH1KD tx
O=C(COc1cccnc1[N+](=O)[O-])Nc1ccccc1Sc1ccccc1	13µM*	-3%	-3%	19%	i	0%
COc1ccc(-c2noc(CCC(=O)NCc3ccc(OC)cc3OC)n2)cc1	i	-27%	x	u	i	x
C=CCn1cc(C(=O)NCCCOCC)c(=O)c2cc(S(=O)(=O)N(CC)CC)ccc21	2.9µM*	-1%	-4%	7%	i	1%
Cc1ccccc1OCC(=O)NCC(=O)OCC(=O)c1ccc(F)cc1	i	-45%	x	u	i	x
COc1ccc(OC)c(S(=O)(=O)N2Cc3ccccc3CC2C(=O)Nc2ccc(C(C)=O)cc2)c1 (stereo not given)	x	-2%	x	x	x	x
COc1ccc(C(=O)NCc2c(C)nn(Cc3ccccc3)c2C)cc1S(=O)(=O)N1CCOCC1	i	-4%	u	0%	6.5µM*	u
COc1cc([N+](=O)[O-])cc(/C=N/NC(=O)C(C)Nc2cccc(C)c2)c1O (stereo not given)	u	-9%	-10%	-25%	u	-16%
COc1ccc(N2CCN(C(=O)c3ccc(OCc4c(C)noc4C)c(OC)c3)CC2)cc1	12µM*	21%	-1%	3%	i	1%[9.24 µM]
O=C(CCc1ccccn1)NC1CCCc2c1cnn2-c1ccc(F)cc1F (stereo not given)	21µM*	-16%	-18%	u	u	-9%
CC1CCc2c(sc(NC(=O)c3cc(-c4cccc(Cl)c4)on3)c2C(N)=O)C1 (stereo not given)	i	-24%	x	-4%	i	x
Cc1cc(C(=O)Nc2c(C)nn(Cc3ccccc3Cl)c2C)no1	21µM*	-2%	1%	-4%	i	-26%
O=C(NCc1ccccc1Cl)C(=O)NCC(c1cccs1)S(=O)(=O)c1ccccc1 (stereo not given)	i	-10%	x	u	i	x
Cc1c(O)ccc2c1OC(C)(C)CC2	x	x	14%	x	x	15%
CCOc1ccccc1NC(=O)N(C)CCc1c(C)nn(CC)c1C	i	2%	x	6%	i	x
CCOc1cccc(C2c3c(oc4ccc(F)cc4c3=O)C(=O)N2c2cc(C)ccn2)c1 (stereo not given)	i	-1%	x	4%	i	x
CCS(=O)(=O)N1CCc2cc(C(=O)N3CCN(c4ccc(OC)cc4)CC3)ccc21	i	-27%	x	u	i	x
O=C(NCc1cccnc1)[C@@H]1CC=C[C@@H]2CCN(Cc3ccc(Cl)c(Cl)c3)C(=O)[C@@H]21	u	-5%	-2%	11µM*	i	-1%
CCOC(=O)N1C2=NC(C(=O)OC)=C(C(=O)OC)[C@@H]3N(C)c4ccc(OC)cc4[C@]23C[C@H]1C(=O)OC	i	-3%	3%	11%	i	4%
CCc1cccc(NC(=O)CN2C(=O)COc3ccc(S(=O)(=O)Nc4ccccc4)cc32)c1	i	-49%	x	u	i	x

Screening results: PubChem BioAssay, National Center for Advancing Translational Sciences (NCATS)
